Test results taken from PubChem BioAssay (Tox21).
Several values for one entry are separate records, joined by “and”; a condition that tells them apart may be missing. Identical values can stand only once. Results filed as inconclusive are left out. Entries that show only a call come without a potency. More than one record can exist for a structure, and the calls need not agree. Activity calls are given as the source filed them. Unless noted, the call rests on the fitted dose curve.

Columns and labels:
[1] = Nuclear factor erythroid 2-related factor 2/antioxidant responsive element (Nrf2/ARE) small molecule agonists: qHTS cell viability counter screen in human keratinocytes (AID 1919968; active means well fitted curve in the direction sought with a large enough effect in the repeat runs; an effect the other way counts as inactive or inconclusive; further: nearly all actives have a fitted effect of over 55% in size; further: potency means the concentration at half of the fitted maximal effect)
Summary of the method: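 KeratinoSens cells (HaCaT keratinocytes stably carrying an ARE-luciferase reporter) were seeded at 1,500 cells/well and rested 5 h at 37 C/5% CO2. They were then exposed to compounds in DMSO for 23 h. Viability was read by CellTiter-Fluor fluorescence after 1 h.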

[2] = Nuclear factor erythroid 2-related factor 2/antioxidant responsive element (Nrf2/ARE) small molecule agonists: luciferase reporter gene qHTS assay in human keratinocytes (AID 1919969); further: nearly all actives have a fitted effect of over 35% in size; further: potency means the concentration at half of the fitted maximal effect
[3] = target: Gonadotropin-releasing hormone receptor (Homo sapiens) (UniProt P30968); experiment: Human gonadotropin-releasing hormone receptor (GnRHR) small molecule agonists, calcium flux assay in GnRHR-HEK293 cells (AID 1920063); further: nearly all actives have a fitted effect of over 35% in size
Summary of the method: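 HEK293 cells stably expressing human GnRHR were plated 18 h at 37 °C, loaded with calcium dye 1 h at 37 °C, then given compound in agonist mode; fluorescence (Ex/Em 480/540) read kinetically for 3 min at 1 s intervals.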

[4] = target: KiSS-1 receptor (Homo sapiens) (UniProt Q969F8); experiment: Human kisspeptin (KISS1R) small molecule agonists, calcium flux assay in KISS1R-HEK293 cells (AID 1920064; active means well fitted curve in the direction sought with a large enough effect in the repeat runs; an effect the other way counts as inactive or inconclusive)
Summary of the method: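 HEK293 cells stably expressing human KISS1R were plated 18 h at 37 °C, loaded with calcium dye for 1 h at 37 °C, then given compound by pin tool. Fluorescence (Ex/Em 480/540) was read kinetically for 3 min.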

[5] = G protein-coupled receptor (GPCR) small molecule agonists, calcium flux assay: HEK293 wild type cell line counter screen (AID 1920065)
Summary of the method: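 Cells were plated and cultured 18 h at 37 C/5% CO2, then loaded with calcium dye for 1 h at 37 C. Compounds in DMSO were pin-transferred in agonist mode, and fluorescence (Ex/Em 480/540) was read kinetically for 3 min at 1 s intervals.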

[6] = p53 small molecule agonists, cell-based qHTS assay with human liver microsomes (AID 1963577)
Summary of the method: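 Cells carrying a p53-responsive bla reporter were rested 5 h (37 C, 5% CO2) before compound transfer. Human liver microsomes plus NADPH, 0.5 mg/mL final apiece, supplied metabolism during the 16 h 37 C exposure.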

[7] = p53 small molecule agonists, cell-based qHTS assay with human liver microsomes: qHTS cell viability counter screen (AID 1963579); further: nearly all actives have a fitted effect of over 45% in size
Summary of the method: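 Seed p53RE-bla cells at 4,000 per well; incubate 5 h at 37 C; add compound, human liver microsomes and NADPH; incubate 16 h at 37 C; add CellTiter-Glo; after 30 min at room temperature, read luminescence.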

[8] = p53 small molecule agonists, cell-based qHTS assay with rat liver microsomes: qHTS cell viability counter screen (AID 1963580); further: nearly all actives have a fitted effect of over 45% in size
Summary of the method: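 p53RE-bla HCT-116 cells were exposed 16 h at 37 C to compounds with rat liver microsomes (0.5 mg/mL) and NADPH (0.5 mg/mL). Viability was measured in the same wells as ATP content by CellTiter-Glo luminescence.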

[9] = p53 small molecule agonists, cell-based qHTS assay: qHTS cell viability counter screen (AID 1963581); further: nearly all actives have a fitted effect of over 45% in size; further: potency means the concentration at half of the fitted maximal effect
Summary of the method: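 p53RE-bla HCT-116 cells were exposed to compounds for 16 h at 37 C; after the beta-lactamase FRET read in the same wells, CellTiter-Glo was added and luminescence (intracellular ATP) read after 30 min at room temperature.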

[10] = p53 small molecule agonists, cell-based qHTS assay (AID 1963582; active means well fitted activation curve with a large enough effect in the signal ratio in the repeat runs, not every such curve was filed as active; the % refers to the signal ratio)
Summary of the method: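 p53RE-bla beta-lactamase reporter cells rested 5 h at 37 C/5% CO2, then received compounds in DMSO by pin transfer and were incubated 16 h at 37 C. LiveBLAzer B/G FRET substrate was loaded for 2 h at room temperature before fluorescence reading.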

[11] = target: 5-hydroxytryptamine receptor 2A (Homo sapiens) (UniProt P28223); experiment: 5-hydroxytryptamine receptor 2A (HTR2A) small molecule antagonists, cell-based qHTS assay (AID 1963586); further: nearly all actives have a fitted effect of over 45% in size
Summary of the method: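 Antagonist-mode intracellular calcium assay: DOI (4 nM) added after 5 min compound pre-incubation at room temperature to dye-loaded HTR2A-CHO cells. Fluorescence followed for 3 min, sampled every second.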

[12] = target: 5-hydroxytryptamine receptor 2A (Homo sapiens) (UniProt P28223); experiment: 5-hydroxytryptamine receptor 2A (HTR2A) small molecule agonists, cell-based qHTS assay (AID 1963587); further: nearly all actives have a fitted effect of over 30% in size
Summary of the method: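 CHO cells stably expressing human HTR2A, plated 18 h, loaded with calcium dye 1 h at 37 C. Agonist mode: compounds added and intracellular calcium fluorescence recorded kinetically for 2 min at 1 sec intervals.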

[13] = target: Muscarinic acetylcholine receptor M1 (Homo sapiens) (UniProt P11229); experiment: Cholinergic receptor muscarinic 1 (CHRM1) small molecule antagonists, cell-based qHTS assay (AID 1963588); further: nearly all actives have a fitted effect of over 40% in size
Summary of the method: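 CHRM1-CHO calcium-flux assay, antagonist mode. Cells were seeded 18 h, dye-loaded 1 h at 37 C and given compound for 5 min at RT, then acetylcholine was added at 50nM. FDSS fluorescence was read 3 min; 15 concentrations, three runs.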

[14] = target: Muscarinic acetylcholine receptor M1 (Homo sapiens) (UniProt P11229); experiment: Cholinergic receptor muscarinic 1 (CHRM1) small molecule agonists, cell-based qHTS assay (AID 1963589); further: nearly all actives have a fitted effect of over 35% in size
Summary of the method: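 CHO cells stably expressing human CHRM1, seeded 18 h at 37 C/5% CO2, dye-loaded 1 h at 37 C, then given compound in agonist mode; intracellular calcium fluorescence read kinetically at 1 s intervals. Fifteen concentrations, three independent runs.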

[15] = cAMP Responsive Elements (CRE) small molecule antagonists, cell-based qHTS assay (AID 1963591; active means well fitted inhibition curve with a large enough effect in the signal ratio in the repeat runs, not every such curve was filed as active; the % refers to the signal ratio)
Summary of the method: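 CRE-bla HEK293T cells were plated 18 h at 37 °C/5% CO2, pinned with compound in DMSO, then stimulated with NKH477 at 0.25 uM final for 3 h. LiveBLAzer B/G FRET substrate was added and plates incubated 2 h at room temperature.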

[16] = target: D(2) dopamine receptor (Homo sapiens) (UniProt P14416); experiment: Dopamine D2 receptor (DRD2) small molecule antagonists, cell-based qHTS assay (AID 1963595; active means well fitted inhibition curve with a large enough effect in the signal ratio in the repeat runs, with a control signal flat; the % refers to the signal ratio)
Summary of the method: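 In this cell-based antagonist screen, compounds act for 10 min at room temperature before a 30 min challenge with 12 nM quinpirole and 200 nM NKH477. cAMP is quantified by HTRF competition in DRD2-HEK293 cells containing 0.1 mM Ro20-1724.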

[17] = cAMP Responsive Elements (CRE) small molecule agonists, cell-based qHTS assay (AID 1963590)
Summary of the method: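 CRE-bla HEK 293T cells in DMEM with 10% dialyzed FBS, NEAA, pyruvate and 25 mM HEPES were plated 18 h at 37 C/5% CO2, then exposed to compounds in DMSO for 3 h before LiveBLAzer B/G FRET substrate addition.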

[18] = target: D(2) dopamine receptor (Homo sapiens) (UniProt P14416); experiment: Dopamine D2 receptor (DRD2) small molecule agonists, cell-based qHTS assay (AID 1963594); further: nearly all actives have a fitted effect of over 35% in size
Summary of the method: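 HEK293 cells stably expressing human DRD2, pre-treated with PDE inhibitor Ro20-1724 (0.1 mM final) and compound 10 min at room temperature, then stimulated with NKH477 (200nM […]) for 30 min. cAMP read by HTRF (665/620 nm).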

[19] = p53 small molecule agonists, cell-based qHTS assay with rat liver microsomes (AID 1963578)
Summary of the method: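 Fluorescence from a beta-lactamase reporter under a p53 response element was measured after cells had been incubated 16 h at 37 C with test compound and rat liver microsomes plus NADPH (0.5 mg/mL final each).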

[20] = target: Beta-2 adrenergic receptor (Homo sapiens) (UniProt P07550); experiment: Adrenergic beta2 receptor (ADRB2) small molecule antagonists, cell-based qHTS assay (AID 1963592); further: series mostly up to about 92 µM; nearly all actives have a fitted effect of over 50% in size
Summary of the method: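 Cells (CHO, stable ADRB2 overexpression) incubated 18-20hr at 37C; compounds added from DMSO; agonist mix (1nM isoproterenol, 100uM IBMX, 25uM Ro-20-1724) added; 0.5hr RT; d2-cAMP and anti-cAMP-cryptate added; 1hr RT; 665/615 nm read.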

Sequence of Beta-2 adrenergic receptor (Homo sapiens) (P07550 whole entry, looked up): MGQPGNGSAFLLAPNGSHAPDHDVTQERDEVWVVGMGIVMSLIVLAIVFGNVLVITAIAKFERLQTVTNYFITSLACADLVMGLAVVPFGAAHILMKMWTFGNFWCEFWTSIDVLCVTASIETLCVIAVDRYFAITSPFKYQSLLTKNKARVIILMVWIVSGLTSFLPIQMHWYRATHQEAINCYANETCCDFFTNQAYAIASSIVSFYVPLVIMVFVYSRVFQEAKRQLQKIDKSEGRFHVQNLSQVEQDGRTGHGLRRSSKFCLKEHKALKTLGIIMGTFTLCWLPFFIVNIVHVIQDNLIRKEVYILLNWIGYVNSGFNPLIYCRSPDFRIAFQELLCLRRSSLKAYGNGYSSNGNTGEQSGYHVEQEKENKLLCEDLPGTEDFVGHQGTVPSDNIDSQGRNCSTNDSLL
Sequence of 5-hydroxytryptamine receptor 2A (Homo sapiens) (P28223 whole entry, looked up): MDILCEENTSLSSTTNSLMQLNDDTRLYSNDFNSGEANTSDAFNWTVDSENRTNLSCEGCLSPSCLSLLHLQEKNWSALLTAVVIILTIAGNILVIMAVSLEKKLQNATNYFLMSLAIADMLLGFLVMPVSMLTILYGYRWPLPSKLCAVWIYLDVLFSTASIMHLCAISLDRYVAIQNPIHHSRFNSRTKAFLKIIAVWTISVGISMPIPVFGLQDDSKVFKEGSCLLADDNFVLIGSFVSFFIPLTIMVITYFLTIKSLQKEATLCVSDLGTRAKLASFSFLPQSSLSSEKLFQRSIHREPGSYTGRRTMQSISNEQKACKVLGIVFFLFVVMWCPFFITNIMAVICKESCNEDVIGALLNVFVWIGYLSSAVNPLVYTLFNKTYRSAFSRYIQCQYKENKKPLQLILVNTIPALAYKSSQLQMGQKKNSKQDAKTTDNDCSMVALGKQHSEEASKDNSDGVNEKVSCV
Sequence of Gonadotropin-releasing hormone receptor (Homo sapiens) (P30968 whole entry, looked up): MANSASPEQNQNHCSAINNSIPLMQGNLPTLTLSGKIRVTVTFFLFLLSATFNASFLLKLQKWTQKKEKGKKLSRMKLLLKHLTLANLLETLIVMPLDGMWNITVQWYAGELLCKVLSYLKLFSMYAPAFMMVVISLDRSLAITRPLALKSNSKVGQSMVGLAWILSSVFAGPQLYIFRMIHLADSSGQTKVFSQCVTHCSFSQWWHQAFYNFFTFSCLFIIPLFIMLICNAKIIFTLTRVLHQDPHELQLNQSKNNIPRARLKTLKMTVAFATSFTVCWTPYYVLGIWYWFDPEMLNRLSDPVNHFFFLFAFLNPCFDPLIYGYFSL
Sequence of Muscarinic acetylcholine receptor M1 (Homo sapiens) (P11229 whole entry, looked up): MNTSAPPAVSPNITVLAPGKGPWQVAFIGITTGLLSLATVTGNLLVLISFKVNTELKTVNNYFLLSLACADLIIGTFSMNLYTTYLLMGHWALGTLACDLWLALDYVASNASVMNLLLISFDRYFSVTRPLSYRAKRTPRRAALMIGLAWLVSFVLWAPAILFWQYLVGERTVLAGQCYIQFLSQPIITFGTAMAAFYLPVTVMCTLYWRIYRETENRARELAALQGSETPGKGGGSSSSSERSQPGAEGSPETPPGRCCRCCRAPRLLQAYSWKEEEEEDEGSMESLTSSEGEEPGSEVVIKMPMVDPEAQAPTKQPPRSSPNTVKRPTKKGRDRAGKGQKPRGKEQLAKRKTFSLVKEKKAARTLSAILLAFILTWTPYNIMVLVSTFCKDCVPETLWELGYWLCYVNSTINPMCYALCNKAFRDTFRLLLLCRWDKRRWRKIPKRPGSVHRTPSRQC
Sequence of D(2) dopamine receptor (Homo sapiens) (P14416 whole entry, looked up): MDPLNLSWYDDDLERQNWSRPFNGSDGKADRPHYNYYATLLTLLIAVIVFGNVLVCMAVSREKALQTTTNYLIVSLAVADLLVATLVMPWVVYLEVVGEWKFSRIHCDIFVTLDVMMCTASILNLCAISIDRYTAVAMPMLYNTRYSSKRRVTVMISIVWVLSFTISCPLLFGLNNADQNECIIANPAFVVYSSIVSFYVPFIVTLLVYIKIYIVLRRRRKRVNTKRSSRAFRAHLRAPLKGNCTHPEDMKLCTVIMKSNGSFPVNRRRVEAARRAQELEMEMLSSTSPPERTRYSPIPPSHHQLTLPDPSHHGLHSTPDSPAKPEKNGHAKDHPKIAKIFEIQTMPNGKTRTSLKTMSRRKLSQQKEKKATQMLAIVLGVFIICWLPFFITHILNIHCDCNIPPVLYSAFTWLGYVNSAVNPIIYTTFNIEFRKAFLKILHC
Sequence of KiSS-1 receptor (Homo sapiens) (Q969F8 whole entry, looked up): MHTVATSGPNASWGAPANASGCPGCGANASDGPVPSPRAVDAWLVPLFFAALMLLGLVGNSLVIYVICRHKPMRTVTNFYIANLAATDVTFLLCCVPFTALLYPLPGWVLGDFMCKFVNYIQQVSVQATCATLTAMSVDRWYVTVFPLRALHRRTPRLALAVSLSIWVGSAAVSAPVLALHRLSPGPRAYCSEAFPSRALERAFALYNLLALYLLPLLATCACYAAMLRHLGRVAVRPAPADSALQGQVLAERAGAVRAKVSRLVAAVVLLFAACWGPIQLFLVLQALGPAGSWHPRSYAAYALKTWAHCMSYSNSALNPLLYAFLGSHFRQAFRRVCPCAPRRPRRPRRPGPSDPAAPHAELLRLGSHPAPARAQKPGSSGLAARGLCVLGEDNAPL

Row | SMILES | Potency [1] | Potency [2] | Potency [3] | Potency [4] | Potency [5] | Potency [6] | Potency [7] | Potency [8] | Potency [9] | Potency [10] | Potency [11] | Potency [12] | Potency [13] | Potency [14] | Potency [15] | Potency [16] | Potency [17] | Potency [18] | Potency [19] | Potency [20]
1 | Clc1ccc(C2(Cn3cncn3)OCCO2)c(Cl)c1 | inactive | inactive | inactive | inactive | inactive | inactive | inactive | inactive | inactive | inactive | inactive | inactive | inactive | inactive | inactive | inactive |  |  |  | 
2 | O=NN1CCCC1 | 14.3 µM (active) and inactive | inactive | inactive | inactive | inactive | inactive | inactive | inactive | inactive | inactive | inactive | inactive | inactive | inactive |  | inactive | inactive | inactive |  | 
3 | c1ccc2c(c1)Nc1ccccc1S2 | inactive | 61.1 µM (active) and inactive | inactive | inactive | inactive | inactive |  | inactive | inactive | inactive |  |  |  |  | inactive | inactive | inactive | inactive | inactive | inactive
4 | [O]=[Cr](=[O])([OH])[O][Cr](=[O])(=[O])[OH] | 30.9 µM (active) and 61 µM (active) | inactive | inactive | inactive | inactive | inactive |  |  | 18.4 µM (active) |  | inactive | inactive | inactive | inactive |  | inactive | inactive | inactive | inactive | inactive
5 | C1=Cc2cccc3cccc1c23 | inactive | 23.9 µM (active) and inactive | inactive | inactive | inactive | inactive | inactive | inactive | inactive | inactive | inactive | inactive | inactive | inactive | inactive | inactive | inactive |  |  | inactive
6 | NC(=O)CCl | inactive | 61.1 µM (active) | inactive | inactive | inactive | inactive |  | inactive |  |  | inactive | inactive | inactive | inactive | inactive | inactive | inactive | inactive | inactive | inactive
7 | NC1(c2ccccc2)CCCCC1 | inactive | inactive | inactive | inactive | inactive | inactive |  | inactive |  | inactive | inactive | inactive | inactive | inactive | inactive | inactive | inactive | inactive | inactive | inactive
